# Measurements reported in PubChem BioAssay (NCATS).
# Unmarked numbers belong to inactive results. Inconclusive results are not listed. Entries that show only a call come without a potency. Active and inactive are the calls of the source. Unless noted, calls follow the shape of the dose curve; as a rule, active = well fitted curve in the direction sought with a large enough effect; inconclusive = small, poorly fitted or top-dose-only effect, or another doubt; inactive = no such curve, though single readings can be large; an effect the other way counts as inactive or inconclusive.
# Experiments:
# [1] = qHTS for differential inhibitors of proliferation of Plasmodium falciparum line GB4 (AID 1816); details: Potency: Plasmodium falciparum GB4 proliferation inhibition;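 also: parasite growth measured after 72 h incubation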; also: potency is read from the fitted curve at half-maximal effect
# [2] = qHTS for differential inhibitors of proliferation of Plasmodium falciparum line W2 (AID 1883); details: Potency: Plasmodium falciparum W2 proliferation inhibition;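 also: parasites grown with compound for 72 h before lysis and staining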; also: potency is read from the fitted curve at half-maximal effect
# [3] = biological target: ATP-dependent DNA helicase Q1 (Homo sapiens) (UniProt P46063); assay: qHTS Validation Assay for Inhibitors of RecQ-Like Dna Helicase 1 (RECQ1) (AID 2353)
# Chain of ATP-dependent DNA helicase Q1 (Homo sapiens) (P46063 whole entry, looked up): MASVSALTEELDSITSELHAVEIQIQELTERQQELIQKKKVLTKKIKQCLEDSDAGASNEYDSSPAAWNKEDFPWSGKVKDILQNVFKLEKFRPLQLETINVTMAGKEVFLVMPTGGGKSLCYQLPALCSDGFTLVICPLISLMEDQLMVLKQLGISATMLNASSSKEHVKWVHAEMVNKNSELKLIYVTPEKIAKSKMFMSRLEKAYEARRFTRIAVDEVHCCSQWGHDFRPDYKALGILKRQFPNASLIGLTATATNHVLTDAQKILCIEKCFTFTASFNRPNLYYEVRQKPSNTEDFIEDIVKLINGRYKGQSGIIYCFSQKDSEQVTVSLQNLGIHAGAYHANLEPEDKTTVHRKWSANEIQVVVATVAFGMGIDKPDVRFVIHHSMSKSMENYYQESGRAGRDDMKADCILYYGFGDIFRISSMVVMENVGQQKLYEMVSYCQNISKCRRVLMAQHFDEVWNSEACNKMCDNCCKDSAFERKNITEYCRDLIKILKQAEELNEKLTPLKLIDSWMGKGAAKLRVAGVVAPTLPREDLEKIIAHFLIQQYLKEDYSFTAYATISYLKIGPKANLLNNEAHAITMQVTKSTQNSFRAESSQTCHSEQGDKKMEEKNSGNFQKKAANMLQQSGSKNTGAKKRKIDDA
# Summary of the method: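 50 nM RECQ1T1 preincubated 15 min with compound in Tris pH 8.0 buffer with MgCl2, DTT, Tween-20 and 2.5 ug/ml poly(dI-dC); started with 200 nM TAMRA/BHQ-2 forked duplex and 2 mM ATP. Unwinding read as fluorescence (525/598 nm), two reads 2 h apart.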
# [4] = qHTS for differential inhibitors of proliferation of Plasmodium falciparum line 7G8 (AID 1815);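 also: parasite growth measured after three days of incubation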; also: potency is read from the fitted curve at half-maximal effect
# [5] = biological target: RecQ-like DNA helicase BLM (Homo sapiens) (UniProt P54132); assay: qHTS Validation Assay for Inhibitors of Bloom's syndrome helicase (BLM) (AID 2364)
# Chain of RecQ-like DNA helicase BLM (Homo sapiens) (P54132 whole entry, looked up): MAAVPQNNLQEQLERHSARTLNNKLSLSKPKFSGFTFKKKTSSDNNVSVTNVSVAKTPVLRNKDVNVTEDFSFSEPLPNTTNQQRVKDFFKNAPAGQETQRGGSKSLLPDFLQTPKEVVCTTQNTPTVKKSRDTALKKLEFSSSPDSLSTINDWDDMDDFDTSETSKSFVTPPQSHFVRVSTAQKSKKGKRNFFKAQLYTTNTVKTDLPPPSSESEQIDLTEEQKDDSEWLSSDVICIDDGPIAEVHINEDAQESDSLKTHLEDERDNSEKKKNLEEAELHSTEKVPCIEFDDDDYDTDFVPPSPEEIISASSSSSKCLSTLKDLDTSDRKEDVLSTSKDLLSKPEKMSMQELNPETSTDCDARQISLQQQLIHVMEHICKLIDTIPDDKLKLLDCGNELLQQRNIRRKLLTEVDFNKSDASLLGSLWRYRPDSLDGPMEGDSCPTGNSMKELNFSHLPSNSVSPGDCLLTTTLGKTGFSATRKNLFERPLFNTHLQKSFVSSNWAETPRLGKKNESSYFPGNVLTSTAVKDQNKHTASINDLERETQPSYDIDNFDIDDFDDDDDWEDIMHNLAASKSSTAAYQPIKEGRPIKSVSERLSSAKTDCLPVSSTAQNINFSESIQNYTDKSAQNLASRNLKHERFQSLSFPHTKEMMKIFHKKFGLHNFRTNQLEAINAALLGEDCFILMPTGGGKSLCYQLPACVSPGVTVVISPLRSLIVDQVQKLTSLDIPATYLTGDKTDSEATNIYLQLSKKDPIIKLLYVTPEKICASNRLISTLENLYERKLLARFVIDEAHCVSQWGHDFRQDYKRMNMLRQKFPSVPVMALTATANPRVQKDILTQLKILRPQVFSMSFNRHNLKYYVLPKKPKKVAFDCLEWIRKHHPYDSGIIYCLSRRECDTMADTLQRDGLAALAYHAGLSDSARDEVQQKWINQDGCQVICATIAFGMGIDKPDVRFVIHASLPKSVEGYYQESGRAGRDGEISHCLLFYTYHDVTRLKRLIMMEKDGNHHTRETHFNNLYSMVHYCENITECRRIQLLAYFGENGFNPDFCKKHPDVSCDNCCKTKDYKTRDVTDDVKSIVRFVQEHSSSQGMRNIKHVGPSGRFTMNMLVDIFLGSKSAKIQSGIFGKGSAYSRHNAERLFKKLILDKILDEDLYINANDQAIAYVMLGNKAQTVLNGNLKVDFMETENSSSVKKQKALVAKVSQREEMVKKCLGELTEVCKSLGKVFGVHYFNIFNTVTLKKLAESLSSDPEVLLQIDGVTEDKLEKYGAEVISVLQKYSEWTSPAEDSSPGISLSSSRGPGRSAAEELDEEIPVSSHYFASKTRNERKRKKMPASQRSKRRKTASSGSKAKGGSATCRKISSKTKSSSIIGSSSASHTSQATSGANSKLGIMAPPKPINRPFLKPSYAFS
# Summary of the method: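 BLM 50 nM in 25 mM Tris-HCl pH 8.0, 5 mM NaCl, 2 mM MgCl2, 1 mM DTT, 0.01% Tween-20, 2.5 ug/ml poly(dI-dC); 15 min cpd preinc, RT. Start: 200 nM forked DNA + 2 mM ATP (final). TAMRA read, 2 reads 2 h apart.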
# [6] = qHTS Assay for Modulators of Human Peripheral Myelin Protein 22 (PMP22) Expression/Activity (AID 1967; active = well fitted curve in the direction sought with a large enough effect in the signal ratio; the % refers to the signal ratio)
# Summary of the method: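 Mouse MSC80 Schwann line, Pmp22 promoter–CBG68 reporter, EF-alpha–CBR internal control. 24h compound exposure, 37 °C/5% CO2, DMEM + 10% FBS. Readout: corrected green/red luminescence ratio, normalized to untreated cells; concentration-response curves fitted and classified.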
# [7] = qHTS profiling for inhibitors of Plasmodium falciparum proliferation (AID 504749); also: nearly all actives have a fitted effect of over 60% in size; details: P. falciparum in erythrocytes, SYBR Green DNA, 72 h, at 28.7 µM (top of the series)
# Summary of the method: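 Parasite proliferation within erythrocytes, 72 h exposure. Endpoint: SYBR Green I fluorescence after overnight lysis at room temperature. Controls: 0.29 uM artemisinin, DMSO.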
# [8] = AP1 Signaling Pathway (AID 357; active = well fitted curve in either direction with a large enough effect, not every such curve was filed as active;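 also: ME-180 reporter cells stimulated with EGF at its EC50 level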); details: ME-180 AP-1-bla reporter, EGF-induced, beta-lactamase ratio, 5 h; at 7.69 µM (top of the series) unless noted
# Summary of the method: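 Cells are seeded overnight, exposed to compound titrations and an EC50 level of EGF for 5 hours at 37 °C, then loaded with CCF4 dye for 2.5 hours. Beta-lactamase activity under the AP-1 element is read as a blue/green ratio.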
# [9] = biological target: Cytochrome P450 1A2 (Homo sapiens) (UniProt P05177); assay: p450-cyp1a2 (AID 410; calls by dose curve; also: potency is read from the fitted curve at half-maximal effect)
# Chain of Cytochrome P450 1A2 (Homo sapiens) (P05177 whole entry, looked up): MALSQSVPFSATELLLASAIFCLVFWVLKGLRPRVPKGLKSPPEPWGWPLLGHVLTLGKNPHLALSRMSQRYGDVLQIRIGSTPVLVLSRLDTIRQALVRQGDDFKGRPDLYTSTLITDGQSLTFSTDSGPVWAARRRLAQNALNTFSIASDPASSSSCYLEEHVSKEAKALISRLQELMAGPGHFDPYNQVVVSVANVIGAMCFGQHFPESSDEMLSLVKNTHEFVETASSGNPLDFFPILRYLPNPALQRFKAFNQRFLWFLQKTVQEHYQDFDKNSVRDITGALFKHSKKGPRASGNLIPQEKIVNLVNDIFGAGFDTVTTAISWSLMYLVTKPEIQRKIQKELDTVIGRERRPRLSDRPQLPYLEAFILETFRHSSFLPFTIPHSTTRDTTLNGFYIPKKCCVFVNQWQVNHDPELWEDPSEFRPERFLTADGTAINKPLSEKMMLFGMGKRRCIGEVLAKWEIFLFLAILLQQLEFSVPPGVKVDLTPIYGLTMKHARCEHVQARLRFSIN
# Summary of the method: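 Luminescent readout of luciferin formed from Luciferin-ME by human CYP1A2; data normalized against complete inhibition by 57 uM furafylline. Enzyme 20nM, substrate 100uM at Km, 100mM KPO4 buffer, 60 min reaction at room temperature.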
# [10] = NFAT Signaling Pathway (AID 444; active = well fitted curve in either direction with a large enough effect, not every such curve was filed as active;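 also: carbachol stimulus at about its EC50 of 1 µM final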); details: Jurkat NFAT-bla M1, carbachol, beta-lactamase ratio, 5 h; at 7.69 µM (top of the series) unless noted
# Summary of the method: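 Jurkat cells carrying an NFAT-driven β-lactamase reporter and co-transfected muscarinic M1 receptor were treated with compound plus carbachol (1 uM final, an EC50 level) for 5 h at 37 °C. CCF4 loading followed for 1 h at RT; 460/530 nm ratio gave %activity.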
# [11] = Stat Signaling Pathway (AID 446; active = well fitted curve in either direction with a large enough effect, not every such curve was filed as active;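 also: ME-180 cervical cancer cells given 40 pM IL-6 alongside compound; SIE-controlled beta-lactamase reporter measured as 460/530 nm FRET emission ratio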); details: ME-180 SIE beta-lactamase reporter, IL-6 stimulated, 5 h; at 7.69 µM (top of the series) unless noted
# Summary of the method: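 ME-180 cells carrying a SIE-driven beta-lactamase reporter are stimulated with 40 pM IL-6 for 5 h at 37C in the presence of compound. The 460/530 nm FRET substrate ratio is read after 2.5 h at RT. Data are normalised to 300 pM IL-6 and to 125 nM JAK inhibitor controls.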
# [12] = biological target: Glucocorticoid receptor (Homo sapiens) (UniProt P04150); assay: GR-GFP Redistribution (AID 450;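 active = compounds whose dose series gives a full or clear partial fitted curve of increased nuclear translocation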; also: potency is read from the fitted curve at half-maximal effect); details: U2OS GR-GFP nuclear translocation, laser cytometry, 2 h
# Chain of Glucocorticoid receptor (Homo sapiens) (P04150 whole entry, looked up, the tested form may be a part): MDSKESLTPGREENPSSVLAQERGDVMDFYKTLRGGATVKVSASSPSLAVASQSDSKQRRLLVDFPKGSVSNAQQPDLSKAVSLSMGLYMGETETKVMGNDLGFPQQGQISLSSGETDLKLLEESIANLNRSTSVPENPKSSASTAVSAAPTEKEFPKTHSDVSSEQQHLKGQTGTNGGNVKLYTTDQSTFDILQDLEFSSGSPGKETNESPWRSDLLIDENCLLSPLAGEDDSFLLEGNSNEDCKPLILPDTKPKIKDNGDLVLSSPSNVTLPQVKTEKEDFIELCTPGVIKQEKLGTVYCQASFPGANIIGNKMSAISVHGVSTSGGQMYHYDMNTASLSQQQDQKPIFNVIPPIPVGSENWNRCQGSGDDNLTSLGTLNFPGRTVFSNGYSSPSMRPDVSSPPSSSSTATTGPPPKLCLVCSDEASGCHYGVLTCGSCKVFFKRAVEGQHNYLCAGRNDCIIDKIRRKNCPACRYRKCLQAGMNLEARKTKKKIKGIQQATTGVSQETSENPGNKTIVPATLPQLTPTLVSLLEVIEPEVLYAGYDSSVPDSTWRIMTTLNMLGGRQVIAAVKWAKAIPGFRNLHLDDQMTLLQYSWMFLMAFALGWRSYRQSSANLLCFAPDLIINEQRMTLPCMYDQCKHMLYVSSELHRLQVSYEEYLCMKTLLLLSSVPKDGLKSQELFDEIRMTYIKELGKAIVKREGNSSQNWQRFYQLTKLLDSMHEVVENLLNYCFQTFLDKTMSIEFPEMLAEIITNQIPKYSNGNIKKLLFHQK
# [13] = biological target: Glucocorticoid receptor (Homo sapiens) (UniProt P04150); assay: GR-EFC Redistribution (AID 451; calls by dose curve; also: potency is read from the fitted curve at half-maximal effect); details: CHO-K1 GR-EFC translocation, beta-gal luminescence, 2 h
# Summary of the method: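 CHO-K1 cells stably expressing nuclear-localized β-gal enzyme acceptor and GR fused C-terminally to the enzyme donor fragment; ligand-driven nuclear translocation restores β-gal by complementation. Compounds titrated up to 46 uM final, 2 h at 37 °C; luminescence read.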
# [14] = biological target: Guanine nucleotide-binding protein G(i) subunit alpha-1 (Homo sapiens) (UniProt P63096); assay: qHTS Assay for Inhibitors of RGS12 GoLoco Motif Activity (Green Fluorophore) (AID 879);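 also: negative values mean loss of peptide binding seen as reduced polarization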
# Chain of Guanine nucleotide-binding protein G(i) subunit alpha-1 (Homo sapiens) (P63096 whole entry, looked up): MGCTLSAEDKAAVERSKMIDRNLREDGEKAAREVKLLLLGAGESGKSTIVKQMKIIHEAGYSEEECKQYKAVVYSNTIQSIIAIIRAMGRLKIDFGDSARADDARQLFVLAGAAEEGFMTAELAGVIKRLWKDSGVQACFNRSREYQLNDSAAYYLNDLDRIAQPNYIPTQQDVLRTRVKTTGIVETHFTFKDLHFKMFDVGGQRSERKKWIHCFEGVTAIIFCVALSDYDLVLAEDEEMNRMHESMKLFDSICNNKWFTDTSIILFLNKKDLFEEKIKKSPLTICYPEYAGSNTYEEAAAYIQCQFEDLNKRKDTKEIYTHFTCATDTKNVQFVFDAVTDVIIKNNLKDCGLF
# Summary of the method: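 Fluorescence polarization assay: 50 nM Gαi1 with 10 nM FITC-labeled RGS12 GoLoco peptide in 10 mM Tris pH 7.5, 150 mM NaCl, 0.1 mM GDP, 0.05% NP40, 10 min at room temperature with compound.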
# [15] = biological target: Pyruvate kinase (Leishmania mexicana) (UniProt Q27686); assay: qHTS Validation Assay for Inhibitors of Leishmania Mexicana Pyruvate Kinase (AID 945)
# Chain of Pyruvate kinase (Leishmania mexicana) (Q27686 2-499 E452W): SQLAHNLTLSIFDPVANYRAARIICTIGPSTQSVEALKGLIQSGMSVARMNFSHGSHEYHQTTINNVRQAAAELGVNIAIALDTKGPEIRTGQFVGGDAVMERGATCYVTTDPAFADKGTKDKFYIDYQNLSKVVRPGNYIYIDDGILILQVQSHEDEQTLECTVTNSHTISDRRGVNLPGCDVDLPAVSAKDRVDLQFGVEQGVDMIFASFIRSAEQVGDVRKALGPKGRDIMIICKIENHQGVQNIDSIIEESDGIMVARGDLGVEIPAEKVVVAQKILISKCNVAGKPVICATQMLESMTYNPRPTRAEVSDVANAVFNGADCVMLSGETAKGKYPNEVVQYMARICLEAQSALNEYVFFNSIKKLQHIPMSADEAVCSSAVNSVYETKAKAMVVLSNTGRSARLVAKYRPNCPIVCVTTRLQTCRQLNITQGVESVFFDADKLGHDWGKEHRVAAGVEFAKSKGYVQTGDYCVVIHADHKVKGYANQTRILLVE
# Summary of the method: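 qHTS eight-point titrations against 0.2 nM LmPYK (E451W) in imidazole buffer pH 7.2 with 0.5 mM PEP, 0.1 mM ADP; 1 h, room temperature. Readout: PKLight luminescence, normalized to neutral DMSO wells.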
# [16] = biological target: Pyruvate kinase PKM (Homo sapiens) (UniProt P14618); assay: qHTS Assay for Activators of Human Muscle Pyruvate Kinase (AID 954; active = well fitted curve in the direction sought with a large enough effect, not every such curve was filed as active)
# Chain of Pyruvate kinase PKM (Homo sapiens) (P14618 whole entry, looked up): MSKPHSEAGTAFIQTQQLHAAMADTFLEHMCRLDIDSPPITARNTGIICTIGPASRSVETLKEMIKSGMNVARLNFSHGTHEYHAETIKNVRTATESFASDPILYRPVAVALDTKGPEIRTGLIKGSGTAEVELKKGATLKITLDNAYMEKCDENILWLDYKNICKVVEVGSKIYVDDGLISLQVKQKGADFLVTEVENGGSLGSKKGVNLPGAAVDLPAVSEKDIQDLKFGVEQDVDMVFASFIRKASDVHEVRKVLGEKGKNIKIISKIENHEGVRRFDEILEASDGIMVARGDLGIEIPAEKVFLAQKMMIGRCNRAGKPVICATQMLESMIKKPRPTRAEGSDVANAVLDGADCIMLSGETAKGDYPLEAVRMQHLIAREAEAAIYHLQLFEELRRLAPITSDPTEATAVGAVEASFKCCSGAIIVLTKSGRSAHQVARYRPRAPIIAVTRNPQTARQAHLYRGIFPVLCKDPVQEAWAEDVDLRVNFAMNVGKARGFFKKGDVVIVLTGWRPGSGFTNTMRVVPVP
# Summary of the method: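 Purified human PKM2 (0.1 nM) with 0.5 mM PEP (Km) and 0.1 mM ADP in 50 mM imidazole pH 7.2, KCl, MgCl2, 1 h at room temperature; ATP formed read by coupled luciferase luminescence. Normalized to no-enzyme/110 uM thiadiazolimine inhibition; 0.3 nM enzyme column for activation.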
# [17] = biological target: alpha-glucosidase (Oryza sativa, rice) (UniProt Q653V4); assay: Counterscreen for Glucocerebrosidase Inhibitors: qHTS Assay for Rice alpha-Glucosidase at pH 5.0 (AID 997)
# Summary of the method: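 Rice alpha-glucosidase (4 nM final) with 400 uM 4-methylumbelliferyl-alpha-D-glucopyranoside in citrate buffer pH 5.0, 20 min at room temperature, stopped at pH 10; fluorescence 365/440 nm, compounds 0.7 nM–77 uM, AC50 from Hill fits.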
# [18] = biological target: Calcium and integrin-binding protein 1 (Homo sapiens) (UniProt Q99828); assay: Primary qHTS for Identification of Calcium Integrin Binding Protein 1 (CIB1) Competitor (AID 1508620);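 also: GST tagged CIB1 binding a fluorescein labelled alphaIIb integrin peptide tracer; top concentration of the series differs between compounds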
# Chain of Calcium and integrin-binding protein 1 (Homo sapiens) (Q99828 whole entry, looked up): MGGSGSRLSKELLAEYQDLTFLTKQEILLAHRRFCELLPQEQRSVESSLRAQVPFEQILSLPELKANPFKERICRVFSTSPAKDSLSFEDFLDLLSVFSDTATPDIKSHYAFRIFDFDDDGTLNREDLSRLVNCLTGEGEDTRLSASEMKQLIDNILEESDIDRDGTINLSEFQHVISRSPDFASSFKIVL
# Summary of the method: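 Fluorescence polarization competition: CIB1-GST (1 uM final) preincubated with compound 15 min at room temperature, then FITC-labeled alphaIIb peptide (100 nM final) added for another 15 min. Polarization read at Ex 480/Em 540.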
smiles,measurement,setting,value
Nc1ncnc2c1nc(Sc1ccc(Cl)cc1)n2[C@H]1O[C@@H]2COP(=O)(O)O[C@H]2[C@@H]1O,Potency,[1],7.94 µM (active)
same,Potency,[2],10 µM (active)
same,Potency,[3],inactive
OC[C@H]1O[C@@H](n2cnc3c(Nc4ccccc4)ncnc32)[C@H](O)[C@H]1O,Potency,[4],inactive
same,Potency,[1],inactive
same,Potency,[2],inactive
same,Potency,[5],inactive
O=[N+]([O-])c1ccc(CSc2ncnc3c2ncn3[C@@H]2O[C@H](CO)[C@H](O)[C@H]2O)cc1,Potency,[1],inactive
same,outcome,[6],inactive
same,Potency,[3],inactive
Nc1nc2c(nc(Br)n2C2O[C@H]3COP(=O)(O)O[C@@H]3C2O)c(=O)[nH]1 (stereo partly specified),Potency,[2],6.31 µM (active)
same,Potency,[3],inactive
COc1ccc(CCNC[C@@H](O)c2ccc(O)cc2)cc1OC,Potency,[4],inactive
same,Potency,[1],inactive
same,outcome,[6],inactive
same,Potency,[5],inactive
same,"activity, negative = inhibition",[7]; parasite line A,10.4%
same,"activity, negative = inhibition",[7]; parasite line B,8.86%
Nc1ncnc2c1ncn2[C@@H]1O[C@H](CO)[C@H](O)[C@H]1O,Potency,[4],inactive
same,Potency,[1],inactive
same,outcome,[6],inactive
same,Potency,[3],inactive
same,Potency,[5],inactive
CC(=O)NCCc1ccc(O)c(O)c1,"activity change, negative = inhibition",[8],-4.94% [at 38 µM]
same,Potency,[9],inactive
same,"activity change, negative = inhibition",[10],11.3% [at 38 µM]
same,"activity, negative = inhibition",[11],5.1% [at 38 µM]
same,Potency,[12],> 46 µM
same,Potency,[13],> 46 µM
same,outcome,[14],inactive
same,Potency,[15],inactive
same,outcome,[16],inactive
same,outcome,[17],inactive
same,outcome,[6],inactive
same,Potency,[3],inactive
C[C@H]1CC2[C@@H]3CCC4=CC(=O)C=C[C@]4(C)[C@@]3(Cl)[C@@H](O)C[C@]2(C)[C@@]1(O)C(=O)CO (stereo partly specified),outcome,[6],inactive
same,Potency,[3],inactive
CCCCC#Cc1nc(N)c2ncn([C@@H]3O[C@H](C(=O)NCC)[C@@H](O)[C@H]3O)c2n1,Potency,[4],7.94 µM (active)
same,Potency,[2],11.2 µM (active)
same,Potency,[5],inactive
CC(C)CN(C)c1nc(N)c(C(=O)N=C(N)N)nc1Cl,Potency,[9],0.794 µM (active)
same,"activity change, negative = inhibition",[10],-14% [at 38 µM]
same,"activity, negative = inhibition",[11],-2.92% [at 38 µM]
same,Potency,[13],> 46 µM
same,outcome,[14],inactive
same,Potency,[15],inactive
same,outcome,[16],inactive
same,outcome,[17],inactive
same,Potency,[4],11.2 µM (active)
same,Potency,[1],11.2 µM (active)
same,Potency,[2],2.82 µM (active)
same,Potency,[3],inactive
same,Potency,[5],inactive
C[C@H](Cc1ccccc1)Nc1ncnc2c1ncn2[C@@H]1O[C@H](CO)[C@H](O)[C@H]1O,Potency,[4],inactive
same,Potency,[1],inactive
same,Potency,[5],inactive
CN1C2CCC1CC(NC(=O)c1nn(C)c3ccccc13)C2 (stereo unspecified),Potency,[1],inactive
same,outcome,[6],inactive
same,Potency,[5],inactive
CSc1nc(N)c2ncn([C@@H]3O[C@H](COP(=O)(O)OP(=O)(O)OP(=O)(O)O)[C@H](O)[C@H]3O)c2n1,Potency,[1],12.6 µM (active)
same,Potency,[2],12.6 µM (active)
same,Potency,[3],inactive
CSc1nc(N)c2ncn([C@@H]3O[C@H](COP(=O)(O)OP(=O)(O)O)[C@H](O)[C@H]3O)c2n1,Potency,[4],inactive
same,Potency,[1],inactive
same,Potency,[2],inactive
same,outcome,[6],inactive
same,Potency,[3],inactive
COc1ccc(OC)c(NC(=O)c2ccccc2OC(C)=O)c1,Potency,[18],inactive
Cc1ccccc1C(=O)N1CCc2cc(-c3nc(NC(=O)Cc4ccc5ccccc5c4)sc3C)ccc21,Potency,[18],inactive
CC(C)(C)OC(=O)NCCOCCOCCOc1ccc(-c2no[n+]([O-])c2C#N)cc1,Potency,[18],inactive
CCCN(Cc1cccs1)c1ncnc2ccc(-c3ccc4c(c3)OCO4)cc12,Potency,[18],inactive
Cc1noc(C)c1-c1ccc2ncnc(NCc3ccccc3F)c2c1,Potency,[18],inactive
Cc1nnc(-c2ccccc2)n1CCCn1ccnc1,Potency,[18],inactive
CC(=O)c1ccc(N2CCN(S(=O)(=O)c3ccc(N4CCCC4=O)cc3)CC2)cc1,Potency,[18],inactive
Cc1cc(-c2nnc3n2CCCCC3)c(C)n1-c1ccc(Br)cc1,Potency,[18],inactive
Cc1ccc(NC(=O)CN2C(=O)N/C(=C\c3cccn3-c3ccc(P(=O)(O)O)cc3)C2=O)cc1,Potency,[18],inactive
O=C(COC(=O)CNC(=O)c1ccccc1Cl)Nc1cc(C(F)(F)F)ccc1Cl,Potency,[18],inactive
O=C(NCc1ccc(F)cc1)n1cc(P(=S)(c2ccccc2)c2ccccc2)c2ccccc21,Potency,[18],inactive
O=C(CNC(=O)c1ccc2ccccc2c1)OC(C(=O)Nc1cc(C(F)(F)F)ccc1Cl)c1ccccc1 (stereo unspecified),Potency,[18],inactive
NCCC(=O)Nc1cccc(-c2nn3c(=O)cc(N4CCNCC4)nc3s2)c1,Potency,[18],inactive
Cc1ccc(CNc2cccc(N3CCCCC3)c2)cc1,Potency,[18],inactive
CC(C)(C)OC(=O)N1CCN(c2ccc(NCc3ccc(-c4cc(C(F)(F)F)cc(C(F)(F)F)c4)o3)cc2)CC1,Potency,[18],inactive
Cc1ccc(NS(=O)(=O)c2cc3c(cc2NCC(C)(C)O)NC(=O)CC3)cc1C,Potency,[18],inactive
Cc1c(C(=O)OCc2ccco2)[nH]c2c1C(=O)CC(c1ccco1)C2 (stereo unspecified),Potency,[18],inactive
Fc1ccc(-c2c(P(=S)(c3ccccc3)c3ccccc3)n3ccccc3[n+]2C/C=C/c2ccccc2)cc1,Potency,[18],inactive
CC(=O)Nc1sc2c(c1C(O)c1nc3ccccc3s1)CCN(C(C)C)C2 (stereo unspecified),Potency,[18],inactive
Cc1ccc(NS(=O)(=O)c2ccc3c(c2)CCC(=O)N3)cc1,Potency,[18],inactive
Oc1ccc(CNc2cc(C(F)(F)F)ccn2)c2cccnc12,Potency,[18],inactive
O=C(/C=C/c1ccccc1Cl)Nc1cccc([S+](=O)([O-])Nc2ccccc2F)c1,Potency,[18],inactive
CC(C)Oc1cccc(-c2ccnc(N3CCC(C(N)=O)CC3)n2)c1,Potency,[18],inactive
O=C(NCCc1nc2ccccc2[nH]1)C1CCCCC1,Potency,[18],inactive
CC(C)c1ccccc1-c1nc(NCc2ccc(-c3cccnc3)cc2)c2occc2n1,Potency,[18],inactive
Cc1cccc(-n2cnc3cc(C(=O)N4CC(C)CC(C)C4)ccc32)c1 (stereo unspecified),Potency,[18],inactive
COc1ccc(S(=O)(=O)N2CCN(S(=O)(=O)c3ccc4c(c3)OCCO4)CC2)cc1,Potency,[18],inactive
COC(=O)c1ccccc1NC(=O)c1ccc(F)cc1F,Potency,[18],inactive
Cc1cccc(S(=O)(=O)NC2CCN(C#N)C2)c1 (stereo unspecified),Potency,[18],inactive
CCOc1ccc(CCNC(=O)c2cc3ccccc3o2)cc1OCC,Potency,[18],inactive
O=C1CCCC2=C1C(c1[nH]ncc1Cl)N=C(Nc1nc3c(Cl)cccc3o1)N2 (stereo unspecified),Potency,[18],inactive
Cc1cccc(CNc2ccnc(-c3cccc(C(F)(F)F)c3)n2)c1,Potency,[18],inactive
COc1cc(O)c(C(CC(=O)N2CCC(C)CC2)c2ccc(OC)c(OC)c2)c(OC)c1 (stereo unspecified),Potency,[18],inactive
CCNC(=O)c1ccc(-c2ccc3ncnc(NCCc4cnc[nH]4)c3c2)o1,Potency,[18],inactive
